# Experimental data taken from the supplement of paper PMC8728848.
# Many of the other results were omitted from the sample, so the strongest signals are more common in it than they were.
# B1: XTP3-B-MRH2 (Homo sapiens), Q96DZ1 (protein)
# chain: EFLSGSYCFRGGVGWWKYEFCYGKHVHQYHEDKDSGKTSVVVGTWNQEEHIEWAKKNTARAYHLQDDGTQTVRMVSHFYGNGDICDITDKPRQVTVKLKCKESDSPHAVTVYMLEPHSCQYILGVESPVICKILDTA
# Columns and labels:
# Experiment in all cases: glycan array binding signal (z-score within array); higher = stronger binding
# Settings in all cases: glycan notation: IUPAC condensed, linker removed
# [1] = biological target: Fuc(a1-2)Gal(b1-3)[Fuc(a1-4)]GlcNAc(b1-3)[Fuc(a1-3)[Gal(b1-4)]GlcNAc(b1-6)]Gal(b1-4)Glc
# Method in brief: (§1)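 Negative Z-scores can be read as non-binding. The Z-score is calculated within each array and then averaged across arrays of one protein sequence at different concentrations or buffers and across linkers. Arrays, 3228 in all, were curated from the Consortium for Functional Glycomics database and kept only where the protein sequence was available.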
# [2] = biological target: Fuc(a1-2)Gal(b1-4)Fuc(a1-3)]GlcNAc(b1-2)Man(a1-3)[Fuc(a1-2)Gal(b1-4)[Fuc(a1-3)]GlcNAc(b1-2)Man(a1-6)]Man(b1-4)GlcNAc(b1-4)GlcNAc
# Method in brief: as §1
# [3] = biological target: Fuc(a1-2)Gal(b1-4)[Fuc(a1-3)]GlcNAc(b1-3)Gal(b1-4)[Fuc(a1-3)]GlcNAc
# Method in brief: as §1
# Fuc(a1-2)Gal6S(b1-4)Glc = biological target: Fuc(a1-2)Gal6S(b1-4)Glc
# Method in brief: as §1
# [4] = biological target: Fuc(a1-2)[Gal(a1-3)]Gal(b1-3)GlcNAc(b1-2)Man(a1-3)[Fuc(a1-2)[Gal(a1-3)]Gal(b1-3)GlcNAc(b1-2)Man(a1-6)]Man(b1-4)GlcNAc(b1-4)GlcNAc
# Method in brief: as §1
# [5] = biological target: Fuc(a1-2)[Gal(a1-3)]Gal(b1-4)Glc
# Method in brief: as §1
# [6] = biological target: Fuc(a1-2)[Gal(a1-3)]Gal(b1-4)GlcNAc(b1-2)Man(a1-3)[Fuc(a1-2)[Gal(a1-3)]Gal(b1-4)GlcNAc(b1-2)Man(a1-6)]Man(b1-4)GlcNAc(b1-4)GlcNAc
# Method in brief: as §1
# [7] = biological target: Fuc(a1-2)[GalNAc(a1-3)]Gal(b1-4)[Fuc(a1-3)]GlcNAc
# Method in brief: as §1
# [8] = biological target: Fuc(a1-3)[Gal(b1-4)]GlcNAc(b1-3)Gal(b1-3)[Fuc(a1-4)]GlcNAc
# Method in brief: as §1
# [9] = biological target: Fuc(a1-3)[Gal(b1-4)]GlcNAc(b1-3)GalNAc
# Method in brief: as §1
# [10] = biological target: Fuc(a1-3)[Gal(b1-4)]GlcNAc6S
# Method in brief: as §1
# Fuc(a1-4)GlcNAc = biological target: Fuc(a1-4)GlcNAc
# Method in brief: as §1
# Fuc(b1-3)GlcNAc = biological target: Fuc(b1-3)GlcNAc
# Method in brief: as §1
# [11] = biological target: Gal(a1-4)Gal(b1-3)GlcNAc(b1-2)Man(a1-3)[Gal(a1-4)Gal(b1-3)GlcNAc(b1-2)Man(a1-6)]Man(b1-4)GlcNAc(b1-4)GlcNAc
# Method in brief: as §1
# Gal(b1-2)Gal = biological target: Gal(b1-2)Gal
# Method in brief: as §1
# [12] = biological target: Gal(b1-3)GalNAc(a1-3)[Fuc(a1-2)]Gal(b1-4)GlcNAc
# Method in brief: as §1
# [13] = biological target: Gal(b1-3)GlcNAc(b1-3)Gal(b1-4)Glc
# Method in brief: as §1
# [14] = biological target: Gal(b1-3)[Fuc(a1-4)]GlcNAc(b1-3)Gal(b1-3)[Fuc(a1-4)]GlcNAc
# Method in brief: as §1
# [15] = biological target: Gal(b1-3)[Fuc(a1-4)]GlcNAc(b1-6)GalNAc
# Method in brief: as §1
# [16] = biological target: Gal(b1-4)GlcNAc(b1-2)Man(a1-6)[Man(a1-3)]Man(b1-4)GlcNAc(b1-4)GlcNAc
# Method in brief: as §1
# [17] = biological target: Gal(b1-4)GlcNAc(b1-3)Gal(b1-4)GlcNAc
# Method in brief: as §1
# [18] = biological target: Gal(b1-4)GlcNAc(b1-3)Gal(b1-4)GlcNAc(b1-2)Man(a1-3)[Gal(b1-4)GlcNAc(b1-3)Gal(b1-4)GlcNAc(b1-2)Man(a1-6)]Man(b1-4)GlcNAc(b1-4)GlcNAc
# Method in brief: as §1
# [19] = biological target: Gal(b1-4)GlcNAc(b1-3)Gal(b1-4)GlcNAc(b1-3)Gal(b1-4)GlcNAc(b1-3)Gal(b1-4)GlcNAc(b1-3)Gal(b1-4)GlcNAc(b1-2)[Gal(b1-4)GlcNAc(b1-3)Gal(b1-4)GlcNAc(b1-3)Gal(b1-4)GlcNAc(b1-3)Gal(b1-4)GlcNAc(b1-3)Gal(b1-4)GlcNAc(b1-6)]Man(a1-6)[Gal(b1-4)GlcNAc(b1-3)Gal(b1-4)GlcNAc(b1-3)Gal(b1-4)GlcNAc(b1-3)Gal(b1-4)GlcNAc(b1-3)Gal(b1-4)GlcNAc(b1-2)Man(a1-3)]Man(b1-4)GlcNAc(b1-4)[Fuc(a1-6)]GlcNAc
# Method in brief: as §1
# [20] = biological target: Gal(b1-4)GlcNAc(b1-3)[GlcNAc(b1-6)]Gal(b1-4)GlcNAc
# Method in brief: as §1
# [21] = biological target: Gal(b1-4)GlcNAc(b1-6)[Gal(b1-4)GlcNAc(b1-3)]GalNAc
# Method in brief: as §1
# [22] = biological target: Gal3S(b1-3)[Fuc(a1-4)]GlcNAc
# Method in brief: as §1
# GalNAc(a1-3)GalNAc = biological target: GalNAc(a1-3)GalNAc
# Method in brief: as §1
# GalNAc(b1-3)GalNAc = biological target: GalNAc(b1-3)GalNAc
# Method in brief: as §1
# GalNAc(b1-4)Gal(b1-4)Glc = biological target: GalNAc(b1-4)Gal(b1-4)Glc
# Method in brief: as §1
# GalNAc(b1-4)GlcNAc = biological target: GalNAc(b1-4)GlcNAc
# Method in brief: as §1
# [23] = biological target: GalNAc(b1-4)GlcNAc(b1-2)Man(a1-3)[GalNAc(b1-4)GlcNAc(b1-2)Man(a1-6)]Man(b1-4)GlcNAc(b1-4)GlcNAc
# Method in brief: as §1
# [24] = biological target: GalNAc3S(b1-4)[Fuc(a1-3)]GlcNAc
# Method in brief: as §1
# [25] = biological target: GlcNAc(b1-2)Man(a1-3)[GlcNAc(b1-2)Man(a1-6)]Man(b1-4)GlcNAc(b1-4)[Fuc(a1-6)]GlcNAc
# Method in brief: as §1
# [26] = biological target: GlcNAc(b1-2)[GlcNAc(b1-6)]Man(a1-6)[GlcNAc(b1-2)Man(a1-3)]Man(b1-4)GlcNAc(b1-4)GlcNAc
# Method in brief: as §1
# [27] = biological target: GlcNAc(b1-3)Gal(b1-4)GlcNAc(b1-2)[GlcNAc(b1-3)Gal(b1-4)GlcNAc(b1-6)]Man(a1-6)[GlcNAc(b1-3)Gal(b1-4)GlcNAc(b1-2)Man(a1-3)]Man(b1-4)GlcNAc(b1-4)GlcNAc
# Method in brief: as §1
# [28] = biological target: Kdn(a2-3)Gal(b1-4)[Fuc(a1-3)]GlcNAc
# Method in brief: as §1
# [29] = biological target: Neu5Ac(a2-3)Gal(b1-3)GlcNAc(b1-6)GalNAc
# Method in brief: as §1
# [30] = biological target: Neu5Ac(a2-3)Gal(b1-4)GlcNAc(b1-2)[Neu5Ac(a2-3)Gal(b1-4)GlcNAc(b1-4)]Man(a1-3)[GlcNAc(b1-4)][Neu5Ac(a2-3)Gal(b1-4)GlcNAc(b1-2)[Neu5Ac(a2-3)Gal(b1-4)GlcNAc(b1-6)]Man(a1-6)]Man(b1-4)GlcNAc(b1-4)GlcNAc
# Method in brief: as §1
# [31] = biological target: Neu5Ac(a2-3)Gal(b1-4)GlcNAc(b1-3)Gal(b1-4)[Fuc(a1-3)]GlcNAc
# Method in brief: as §1
# [32] = biological target: Neu5Ac(a2-6)Gal(b1-4)GlcNAc(b1-2)Man(a1-6)[Gal(b1-4)GlcNAc(b1-2)Man(a1-3)]Man(b1-4)GlcNAc(b1-4)GlcNAc
# Method in brief: as §1
# [33] = biological target: Neu5Ac(a2-6)Gal(b1-4)GlcNAc(b1-3)Gal(b1-4)GlcNAc(b1-3)GalNAc
# Method in brief: as §1
# [34] = biological target: Neu5Ac(a2-6)GlcNAc(b1-4)GlcNAc(b1-4)GlcNAc
# Method in brief: as §1
# [35] = biological target: Neu5Ac(a2-8)Neu5Ac(a2-8)Neu5Ac
# Method in brief: as §1
# [36] = biological target: Neu5Ac9Ac(a2-3)Gal(b1-4)GlcNAc
# Method in brief: as §1
# [37] = biological target: Neu5Gc(a2-8)Neu5Ac(a2-3)Gal(b1-4)GlcNAc
# Method in brief: as §1
# [38] = biological target: Neu5Gc(a2-8)Neu5Gc(a2-3)Gal(b1-4)GlcNAc
# Method in brief: as §1
binder,measurement,setting,value
B1,glycan array binding signal (z-score),[1],2.32
same,glycan array binding signal (z-score),[2],2.2
same,glycan array binding signal (z-score),[3],-0.464
same,glycan array binding signal (z-score),Fuc(a1-2)Gal6S(b1-4)Glc,0.258
same,glycan array binding signal (z-score),[4],2.72
same,glycan array binding signal (z-score),[5],1.19
same,glycan array binding signal (z-score),[6],2.95
same,glycan array binding signal (z-score),[7],-0.177
same,glycan array binding signal (z-score),[8],-2.1
same,glycan array binding signal (z-score),[9],-0.079
same,glycan array binding signal (z-score),[10],-0.412
same,glycan array binding signal (z-score),Fuc(a1-4)GlcNAc,2.2
same,glycan array binding signal (z-score),Fuc(b1-3)GlcNAc,-0.321
same,glycan array binding signal (z-score),[11],0.355
same,glycan array binding signal (z-score),Gal(b1-2)Gal,-0.575
same,glycan array binding signal (z-score),[12],0.353
same,glycan array binding signal (z-score),[13],0.052
same,glycan array binding signal (z-score),[14],3.38
same,glycan array binding signal (z-score),[15],-0.084
same,glycan array binding signal (z-score),[16],2.47
same,glycan array binding signal (z-score),[17],0.386
same,glycan array binding signal (z-score),[18],3.21
same,glycan array binding signal (z-score),[19],-0.908
same,glycan array binding signal (z-score),[20],0.199
same,glycan array binding signal (z-score),[21],0.934
same,glycan array binding signal (z-score),[22],0.892
same,glycan array binding signal (z-score),GalNAc(a1-3)GalNAc,5.08
same,glycan array binding signal (z-score),GalNAc(b1-3)GalNAc,-1.03
same,glycan array binding signal (z-score),GalNAc(b1-4)Gal(b1-4)Glc,-0.842
same,glycan array binding signal (z-score),GalNAc(b1-4)GlcNAc,2.09
same,glycan array binding signal (z-score),[23],-0.025
same,glycan array binding signal (z-score),[24],0.236
same,glycan array binding signal (z-score),[25],-0.201
same,glycan array binding signal (z-score),[26],1.7
same,glycan array binding signal (z-score),[27],0.276
same,glycan array binding signal (z-score),[28],-0.353
same,glycan array binding signal (z-score),[29],1.44
same,glycan array binding signal (z-score),[30],-1.25
same,glycan array binding signal (z-score),[31],-0.481
same,glycan array binding signal (z-score),[32],-0.687
same,glycan array binding signal (z-score),[33],-0.693
same,glycan array binding signal (z-score),[34],0.385
same,glycan array binding signal (z-score),[35],0.237
same,glycan array binding signal (z-score),[36],-0.6
same,glycan array binding signal (z-score),[37],0.283
same,glycan array binding signal (z-score),[38],2.85
